Screening data as filed in PubChem.
12-LOX inh: ALOX12 (human) lipoxygenase inhibition; purified 12hLO, xylenol orange hydroperoxide absorbance; AID 1671190; Potency, µM (titrated, usually from 108 µM), actives largely listed as inhibitors; actives 1.1% (n = 580,000); P18054
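Purified human 12hLO at 150 nM in 25 mM Hepes, 0.01% Triton X-100, pH 7.0, preincubated 15 min at room temperature with compound. Reaction started with 40 uM arachidonic acid, 30 min at room temperature. Hydroperoxide measured by Fe-xylenol orange, 573/405 nm absorbance ratio.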
IDH1 R132H inh: blocks human mutant IDH1 R132H enzyme | actives 0.093% (n = 390,000) | Potency, µM (series often up to 76.6 µM), usual class: inhibitors | IDH1-R132H enzyme, NADPH consumption, diaphorase/resazurin fluorescence; further: nearly all actives have a fitted effect of over 65% in size
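IDH1-R132H (0.5 ug/mL dispensed) in pH 7.5 Tris buffer was preincubated 30 min with compound, then given a substrate mix of 0.016 mM NADPH and 2 mM alpha-KG for 80 min at room temperature; remaining NADPH was read by diaphorase/resazurin fluorescence.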
TrxR1 substrate: is turned over as a substrate by rat TrxR1 | O89049 | actives 0.01% (n = 390,000) | Potency, µM (series often up to 114 µM) | purified TrxR1 substrate turnover, NADPH consumption readout; further: nearly all actives have a fitted effect of over 50% in size
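Rat TrxR1, dispensed at 90 nM, was prereduced with 400 uM NADPH (final) for 5 min at ~22 deg C, then incubated with compound 15 min before 400 uM selenite. A first-read NADPH fluorescence drop versus no-compound background flagged substrates.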
Glioma ERSR ind: ER stress response induction in glioma; U87-MG GRP78 promoter luciferase reporter, 16 h; Potency, µM, most hits filed as activators; actives 0.02% (n = 420,000); further: series mostly up to about 76 µM; nearly all actives have a fitted effect of over 35% in size
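ERSR induction read as luciferase luminescence (Bright-Glo, 10 min at room temperature) in stably transfected human U87-MG glioma cells exposed to compounds for 16 h, using GRP78 as sensor.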
TrxR1 inh-1: inhibitors of rat thioredoxin reductase 1; Potency, µM (titrated, usually from 114 µM), hits mostly inhibitors; recombinant rTrxR1, NADPH fluorescence consumption, selenite substrate; AID 588453; actives 1% (n = 390,000); further: nearly all actives have a fitted effect of over 65% in size
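Rat TrxR1 (90 nM in the dispensed reagent) was pre-reduced with 400 uM NADPH for 5 min at room temperature, then incubated with compound for 15 min. After 400 uM selenite was added, NADPH fluorescence (Ex 340/Em 450 nm) was followed for 8 min.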
Anesthetic bind: binds horse apoferritin like a general anesthetic; apoferritin/1-aminoanthracene competitive binding, fluorescence; Potency, µM (top dose mostly 77.5 µM), usual class: inhibitors; actives 0.074% (n = 350,000); AID 485281; further: nearly all actives have a fitted effect of over 20% in size
Target sequence (P02791 2-175 limits assumed): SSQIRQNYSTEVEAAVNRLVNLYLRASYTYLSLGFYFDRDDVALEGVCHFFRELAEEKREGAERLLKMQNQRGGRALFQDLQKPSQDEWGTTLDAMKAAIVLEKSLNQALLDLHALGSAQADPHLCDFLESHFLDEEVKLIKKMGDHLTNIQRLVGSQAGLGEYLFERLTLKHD
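In PBS, apoferritin at 10 uM is loaded with 1-AMA from a 50% saturated solution. After 10 min of compound exposure at ambient temperature, reduced 535 nm fluorescence indicates probe displacement.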
TRb-SRC2 inh: TRb-SRC2 (human) interaction inhibition. shares compounds with TrxR1 inh-1. AlphaScreen TRb LBD-SRC2 peptide binding, luminescence. Potency, µM. actives 50% (n = 30); calls by dose curve
Target sequence (P10828 whole entry, looked up, the tested form may be a part): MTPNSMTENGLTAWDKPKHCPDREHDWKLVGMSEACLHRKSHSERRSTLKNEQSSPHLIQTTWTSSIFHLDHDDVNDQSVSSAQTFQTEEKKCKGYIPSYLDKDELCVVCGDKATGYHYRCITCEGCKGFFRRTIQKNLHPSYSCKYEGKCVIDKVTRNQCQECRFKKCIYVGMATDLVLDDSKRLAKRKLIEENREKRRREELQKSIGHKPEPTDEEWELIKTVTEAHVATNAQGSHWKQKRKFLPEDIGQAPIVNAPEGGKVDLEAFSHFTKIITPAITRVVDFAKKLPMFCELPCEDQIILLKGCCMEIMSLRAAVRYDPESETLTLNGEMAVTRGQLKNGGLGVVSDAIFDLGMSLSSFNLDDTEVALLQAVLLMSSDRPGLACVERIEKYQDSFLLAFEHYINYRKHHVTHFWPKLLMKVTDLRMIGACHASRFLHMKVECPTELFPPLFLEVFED
HepG2 viability: counter-screen for TRb-SRC2 inhibitors: HepG2 cytotoxicity; shares compounds with TrxR1 inh-1; HepG2 viability, ATP luminescence (CellTiter-Glo), 72 h; Potency, µM; actives 50% (n = 40); AID 2447; calls by dose curve
AR-SRC2 inh: disrupts human androgen receptor binding to SRC2 peptide; 25 tested, under 10 active; AR-LBD Tx-SRC2-3 fluorescence polarization, 3 h; AID 2448; shares compounds with TrxR1 inh-1; calls only; call rule not given here
PPARg-DRIP2 inh: selectivity of TRb-SRC2 inhibitors: human PPARgamma coactivator binding inhibition | shares compounds with TrxR1 inh-1 | PPARg LBD / Texas Red DRIP-2 peptide, fluorescence polarization, 3 h | Potency, µM | 25 tested, under 10 active | AID 2449; calls by dose curve
VDR SRC2 FP: VDR-SRC2 (human) interaction inhibition, selectivity | shares compounds with TrxR1 inh-1 | VDR LBD/SRC2-3 peptide, fluorescence polarization, 3 h | Potency, µM | 25 tested, under 10 active; calls by dose curve
TRb SRC2 FluoFP: confirmation of human TRb-SRC2 interaction inhibitors; 20 tested, under 10 active; shares compounds with TrxR1 inh-1; Potency, µM; TRb LBD / fluorescein-SRC2 peptide, fluorescence polarization; AID 2487; call rule not given here
GR inh: counter-screen for TrxR1 inhibitors: human glutathione reductase inhibition. shares compounds with TrxR1 inh-1. purified GR, DTNB reduction absorbance 405 nm kinetic. activity change, negative = inhibition, % at 57.1 µM. 55 tested, under 10 active. AID 652020
TrxR1 inh-2: blocks rat thioredoxin reductase 1 in hit validation | shares compounds with TrxR1 inh-1 | Potency, µM, most hits filed as inhibitors | actives 50% (n = 55) | recombinant TrxR1, NADPH fluorescence consumption, selenite substrate
TrxR1 insulin MOA: TrxR1 inhibition in insulin mechanism assay | Potency, µM | shares compounds with TrxR1 inh-1 | TrxR1 Trx-coupled insulin reduction, NADPH absorbance 340 nm | actives 20% (n = 55) | AID 652037;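 active means compounds with a measured potency under 100 micromolar; inconclusive means filed, but no rule given; inactive means potency at or above that, or unmeasurable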
TrxR1 inh-3: inhibitors of rat thioredoxin reductase 1, DTNB reduction. Potency, µM. actives 90% (n = 55). shares compounds with TrxR1 inh-1. purified TrxR1, DTNB reduction, A412;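 active means a half-inhibiting concentration could be measured and was below 100 µM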
A number is an active result; ! = a repeat was not active; [ ] = dose if it differs, or a comment. Only some compounds are listed: those with a hit (about 1.7% of all), similar ones and a draw of the others. Unless noted, the call rests on the fitted dose curve; in most records, active means well fitted curve in the direction sought with a large enough effect; inconclusive means small, poorly fitted or top-dose-only effect, or another doubt; inactive means no such curve, though single readings can be large; an effect the other way counts as inactive or inconclusive.

`CC1=NN(c2nc(-c3ccc(F)cc3)cs2)C(=O)C1` gave IDH1 R132H inh inactive, TrxR1 substrate inactive, Glioma ERSR ind inactive, TrxR1 inh-1 inactive and Anesthetic bind inactive.
S=c1[nH]nc(-c2ccccc2Cl)n1/N=C/C=C/c1ccco1 was read as 12-LOX inh inconclusive, IDH1 R132H inh inactive, TrxR1 substrate inactive[11.4 µM], Glioma ERSR ind inactive, TrxR1 inh-1 inactive and Anesthetic bind inactive.
`C[C@@H]1CC=C[C@H]2[C@H]1C(=O)N(Cc1ccccc1)[C@H]2c1ccc2ccccc2c1Br` gave 12-LOX inh inconclusive, IDH1 R132H inh inactive, TrxR1 substrate inactive, Glioma ERSR ind inactive, TrxR1 inh-1 16µM, Anesthetic bind inactive, GR inh inactive, TrxR1 inh-2 5.3, TrxR1 insulin MOA inactive and TrxR1 inh-3 0.95µM.
For Cc1cc(S(=O)(=O)c2ccc([N+](=O)[O-])cn2)ccc1Br the results were 12-LOX inh inactive, IDH1 R132H inh inactive, TrxR1 substrate inactive, Glioma ERSR ind inactive, TrxR1 inh-1 0.11µM, GR inh inactive, TrxR1 inh-2 0.12, TrxR1 insulin MOA 35µM and TrxR1 inh-3 0.011µM.
Screening CCC(OC(=O)c1ccc(S(C)(=O)=O)c([N+](=O)[O-])c1)C(=O)NC1C2CC3CC(C2)CC1C3 (centres undefined) returned 12-LOX inh inactive, Glioma ERSR ind inactive and HepG2 viability 7.6µM.
`CCC(=O)NNc1ccc(Br)cc1` gave 12-LOX inh inactive, IDH1 R132H inh inactive, TrxR1 substrate inactive, Glioma ERSR ind inactive, TrxR1 inh-1 inconclusive and Anesthetic bind inactive.
`Cn1c(/C=C/c2ccccc2)nc2ccccc2c1=O` gave 12-LOX inh inactive, IDH1 R132H inh inactive, TrxR1 substrate inactive, Glioma ERSR ind inactive, TrxR1 inh-1 inactive and Anesthetic bind inactive.
For NC(N)=N/N=C/c1ccc(-c2ccccc2)cc1 the results were 12-LOX inh inactive.
Screening CS(=O)(=O)c1ccc(C(=O)OCC(=O)NCC2CCCO2)cc1[N+](=O)[O-] (centres undefined) returned TrxR1 substrate inactive, Glioma ERSR ind inactive, TrxR1 inh-1 3.5µM, TRb-SRC2 inh inactive, HepG2 viability inconclusive, AR-SRC2 inh inactive, PPARg-DRIP2 inh inactive, VDR SRC2 FP inactive and TRb SRC2 FluoFP inactive.
For CCC(C)(C)n1nnnc1C(c1ccc(O)c(OC)c1)N1CCc2ccccc2C1 (centres undefined) the results were 12-LOX inh inconclusive, IDH1 R132H inh inactive, TrxR1 substrate inactive, Glioma ERSR ind inactive, TrxR1 inh-1 0.079µM, Anesthetic bind inconclusive, GR inh inactive, TrxR1 inh-2 0.34, TrxR1 insulin MOA inactive and TrxR1 inh-3 0.011µM.
Cn1cccc1C(=O)NC(=O)COC(=O)c1ccc(S(C)(=O)=O)c([N+](=O)[O-])c1 was read as IDH1 R132H inh inactive, TrxR1 substrate inactive, Glioma ERSR ind inactive, TrxR1 inh-1 4.5µM!, TRb-SRC2 inh 27µM, HepG2 viability inconclusive, AR-SRC2 inh inactive, PPARg-DRIP2 inh 52µM, VDR SRC2 FP inconclusive and TRb SRC2 FluoFP inconclusive.
For COc1cc(C)ccc1OCCSc1nc2ccc(NC(=O)c3cccs3)cc2s1 the results were 12-LOX inh inactive, IDH1 R132H inh inactive, TrxR1 substrate inactive, Glioma ERSR ind inactive, TrxR1 inh-1 inactive and Anesthetic bind inactive.
`Cc1ccc(F)cc1NC(=O)COC(=O)c1ccc(S(C)(=O)=O)c([N+](=O)[O-])c1` gave TrxR1 substrate inactive, Glioma ERSR ind inactive, TrxR1 inh-1 2µM, TRb-SRC2 inh inactive, HepG2 viability 13µM and TRb SRC2 FluoFP inactive.
Screening CCOc1cc(C)c(C(C)C)cc1S(=O)(=O)N(CC)CC returned 12-LOX inh inactive.
`CC(OC(=O)c1ccc(S(C)(=O)=O)c([N+](=O)[O-])c1)C(=O)NC1C2CC3CC(C2)CC1C3` (centres undefined) gave 12-LOX inh inactive, Glioma ERSR ind inactive and HepG2 viability 8.2µM.
Screening COc1cccc(CNC(=O)COC(=O)c2ccc(S(C)(=O)=O)c([N+](=O)[O-])c2)c1 returned TrxR1 substrate inactive, Glioma ERSR ind inactive, TrxR1 inh-1 1.3µM, TRb-SRC2 inh inactive, HepG2 viability inactive, AR-SRC2 inh inactive, PPARg-DRIP2 inh inactive, VDR SRC2 FP inactive and TRb SRC2 FluoFP inactive.
CC(C)(C)c1ccc(-c2cc(C[C@H]3CNCC[C@H]3CC(=O)O)no2)cc1 was read as 12-LOX inh inactive.
For CS(=O)(=O)c1ccc(C(=O)OCC(=O)NC(=O)NC2CCCCC2)cc1[N+](=O)[O-] the results were TrxR1 substrate inactive, Glioma ERSR ind inactive, TrxR1 inh-1 7.1µM, TRb-SRC2 inh 17µM, HepG2 viability inactive, AR-SRC2 inh inactive, PPARg-DRIP2 inh inconclusive, VDR SRC2 FP 49µM and TRb SRC2 FluoFP 14µM.
